Measured values from PubChem BioAssay (NCATS).
Results filed as inconclusive are left out. The source made the active and inactive calls. Unless noted, calls follow the shape of the full dose curve.

Legend:
[1] = target: alpha-glucosidase (Oryza sativa, rice) (UniProt Q653V4); assay: Counterscreen for Glucocerebrosidase Inhibitors: qHTS Assay for Rice alpha-Glucosidase at pH 5.0 (AID 997; active = well fitted curve in the direction sought with a large enough effect; an effect the other way counts as inactive or inconclusive;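 also: 0% = full activity with enzyme and -100% = basal without enzyme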)
How it was run: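 Endpoint fluorogenic assay at pH 5.0: compounds (0.7 nM to 77 uM) titrated against 4 nM rice enzyme and 400 uM 4-MU-alpha-glucoside for 20 min at room temperature; NaOH/glycine stop, read ex 365/em 440 nm, Hill-fitted AC50.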

[2] = Cell Viability - BJ (AID 421); details: BJ fibroblast viability, qHTS;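 also: potency is read from the fitted curve at half-maximal effect; cells exposed to compound for 40 hours at 37 °C before readout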
How it was run: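 Cytotoxicity as drop in intracellular ATP (CellTiter-Glo, 20 min RT) after 40 hr compound exposure of BJ fibroblasts at 37 °C. Titrations scaled between DMSO and 100 uM tamoxifen, Hill-fitted for AC50.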

[3] = Cell Viability - Hek293 (AID 427;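 active = compounds whose dose-response curve shows a full or clear partial loss of cell viability, called from curve shape rather than a numeric limit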;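 also: potency is read from the fitted curve at half-maximal effect; cells exposed to compound for 40 hours at 37 °C before reading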); details: qHTS
How it was run: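 Luminescent ATP content (CellTiter-Glo, 20 min at room temperature) was measured after a 40 hr, 37 °C compound exposure of HEK293 cells. AC50 values came from Hill-equation fits of qHTS concentration-response data normalized to DMSO and 100 uM tamoxifen.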

[4] = Cell Viability - HepG2 (AID 433); details: qHTS;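 also: potency is read from the fitted curve at half-maximal effect; cells exposed to compound for 40 hours; potency for ATP loss meaning cytotoxicity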
How it was run: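 ATP luminescence (CellTiter-Glo) after 40 h compound exposure, 37 °C, HepG2, 1500 cells/well, complete medium. Normalized: DMSO = basal, 100 uM tamoxifen = 100% inhibition. AC50 via standard Hill equation.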

[5] = Cell Viability - MRC5 (AID 434); details: MRC5 lung fibroblast viability, qHTS;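 also: potency is read from the fitted curve at half-maximal effect; cells exposed to compound for 40 hours at 37 °C; potency reflects cytotoxicity seen as loss of intracellular ATP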
How it was run: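 ATP luminescence read-out (CellTiter-Glo, 20 min RT) after 40 hr, 37 °C compound exposure of 1500 MRC5 cells/well. Data normalized to DMSO (basal) and 100 uM tamoxifen (100% inhibition); AC50 from standard Hill equation.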

[6] = Cell Viability - SK-N-SH (AID 435); details: SK-N-SH neuroblastoma cell viability qHTS; also: potency is read from the fitted curve at half-maximal effect
How it was run: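 CellTiter-Glo ATP luminescence, 20 min RT read; cells pre-plated 5 hr, compound 40 hr at 37 °C, 1500 cells/well, complete medium. Normalized DMSO = 0, 100 uM tamoxifen = 100% inhibition; Hill-fit AC50.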

[7] = Cell Viability - N2a (AID 540; active = well fitted curve in the direction sought with a large enough effect; an effect the other way counts as inactive or inconclusive;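 also: plate controls were DMSO alone for no effect and tamoxifen control for full effect; nearly all actives have a fitted effect of over 45% in size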)
How it was run: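 In this qHTS cytotoxicity screen, ATP-dependent luciferase luminescence reports viable N2a cells after a 40 hr compound exposure in complete culture medium. Potencies are AC50 values from standard Hill equation fits.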

[8] = Cell Viability - NIH 3T3 (AID 541; active = well fitted curve in the direction sought with a large enough effect; an effect the other way counts as inactive or inconclusive;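 also: cells exposed to compound for 40 hours; plate controls were DMSO alone for no effect and tamoxifen positive control for full effect; nearly all actives have a fitted effect of over 25% in size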)
How it was run: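 In this cytotoxicity screen, acute toxicity is scored as an ATP drop measured by CellTiter-Glo in NIH 3T3 fibroblasts following a 40 hr, 37 °C incubation with compound.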

[9] = Cell Viability - SH-SY5Y (AID 544; active = well fitted curve in the direction sought with a large enough effect; an effect the other way counts as inactive or inconclusive;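 also: cells exposed to compound for 40 hours; 0% = DMSO alone and -100% = 100 µM tamoxifen; nearly all actives have a fitted effect of over 55% in size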)
How it was run: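 Quantitative HTS in SH-SY5Y neuroblastoma cells, 40 hr treatment at 37 °C, ATP content by luciferase luminescence; AC50 from Hill fits.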

[10] = Cell Viability - Renal Proximal Tubule (AID 545; active = well fitted curve in the direction sought with a large enough effect; an effect the other way counts as inactive or inconclusive;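 also: cells exposed to compound for 40 hours; 0% = DMSO only and -100% = 100 µM tamoxifen; nearly all actives have a fitted effect of over 40% in size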)
How it was run: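 Rat kidney proximal tubule cells, freshly isolated; 1000 cells/well, 5 hr settle, compound 40 hr 37 °C. CellTiter-Glo 20 min RT, luminescence read. AC50 by standard Hill fit.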

[11] = Cell Viability - Mesenchymal (AID 546; active = well fitted curve in the direction sought with a large enough effect; an effect the other way counts as inactive or inconclusive;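 also: potency is read from the fitted curve at half-maximal effect; cells exposed to compound for 40 hours before reading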)
How it was run: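 Human renal mesenchymal cells (glomerulus-derived), 1000 cells/well, 5 hr 37 °C pre-incubation; compound 40 hr, 37 °C; CellTiter-Glo, 20 min RT; luminescence; AC50 via Hill equation.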

[12] = target: Estrogen receptor (Homo sapiens) (UniProt P03372); assay: qHTS assay for small molecule agonists of estrogen receptor alpha signaling (AID 588514);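 also: 0% = vehicle only and 100% = reference agonist; nearly all actives have a fitted effect of over 70% in size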
Sequence of Estrogen receptor (Homo sapiens) (P03372 whole entry, looked up): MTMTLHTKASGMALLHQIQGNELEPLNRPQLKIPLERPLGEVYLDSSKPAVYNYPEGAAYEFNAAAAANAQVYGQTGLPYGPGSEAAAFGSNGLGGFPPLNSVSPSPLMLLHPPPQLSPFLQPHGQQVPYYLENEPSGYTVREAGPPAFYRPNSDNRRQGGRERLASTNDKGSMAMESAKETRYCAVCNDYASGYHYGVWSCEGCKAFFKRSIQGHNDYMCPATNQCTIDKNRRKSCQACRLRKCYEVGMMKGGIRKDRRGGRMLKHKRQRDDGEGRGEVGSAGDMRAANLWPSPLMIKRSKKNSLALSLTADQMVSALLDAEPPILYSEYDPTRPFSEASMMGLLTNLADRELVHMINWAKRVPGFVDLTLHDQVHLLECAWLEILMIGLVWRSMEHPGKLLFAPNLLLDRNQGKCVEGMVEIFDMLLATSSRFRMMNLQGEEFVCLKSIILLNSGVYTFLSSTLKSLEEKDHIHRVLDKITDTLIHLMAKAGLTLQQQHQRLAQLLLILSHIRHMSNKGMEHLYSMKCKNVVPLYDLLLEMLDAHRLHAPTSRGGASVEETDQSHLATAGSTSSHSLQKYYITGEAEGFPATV
How it was run: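 Fluorescence from CCF4 cleavage reports ER-alpha-driven beta-lactamase expression in HEK 293 cells treated 18 hrs at 37 C. Data normalized to 17-beta-estradiol (20 nM) and DMSO, fitted to Hill equation.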

[13] = target: Androgen receptor (Homo sapiens) (UniProt P10275); assay: qHTS assay for small molecule antagonists of androgen receptor signaling (AID 588516; active = well fitted curve in the direction sought with a large enough effect in the signal ratio, with a control signal flat, not every such curve was filed as active; the % refers to the signal ratio; also: % is scaled to controls: 0 for no effect and ±100 for the full control effect)
Sequence of Androgen receptor (Homo sapiens) (P10275 whole entry, looked up): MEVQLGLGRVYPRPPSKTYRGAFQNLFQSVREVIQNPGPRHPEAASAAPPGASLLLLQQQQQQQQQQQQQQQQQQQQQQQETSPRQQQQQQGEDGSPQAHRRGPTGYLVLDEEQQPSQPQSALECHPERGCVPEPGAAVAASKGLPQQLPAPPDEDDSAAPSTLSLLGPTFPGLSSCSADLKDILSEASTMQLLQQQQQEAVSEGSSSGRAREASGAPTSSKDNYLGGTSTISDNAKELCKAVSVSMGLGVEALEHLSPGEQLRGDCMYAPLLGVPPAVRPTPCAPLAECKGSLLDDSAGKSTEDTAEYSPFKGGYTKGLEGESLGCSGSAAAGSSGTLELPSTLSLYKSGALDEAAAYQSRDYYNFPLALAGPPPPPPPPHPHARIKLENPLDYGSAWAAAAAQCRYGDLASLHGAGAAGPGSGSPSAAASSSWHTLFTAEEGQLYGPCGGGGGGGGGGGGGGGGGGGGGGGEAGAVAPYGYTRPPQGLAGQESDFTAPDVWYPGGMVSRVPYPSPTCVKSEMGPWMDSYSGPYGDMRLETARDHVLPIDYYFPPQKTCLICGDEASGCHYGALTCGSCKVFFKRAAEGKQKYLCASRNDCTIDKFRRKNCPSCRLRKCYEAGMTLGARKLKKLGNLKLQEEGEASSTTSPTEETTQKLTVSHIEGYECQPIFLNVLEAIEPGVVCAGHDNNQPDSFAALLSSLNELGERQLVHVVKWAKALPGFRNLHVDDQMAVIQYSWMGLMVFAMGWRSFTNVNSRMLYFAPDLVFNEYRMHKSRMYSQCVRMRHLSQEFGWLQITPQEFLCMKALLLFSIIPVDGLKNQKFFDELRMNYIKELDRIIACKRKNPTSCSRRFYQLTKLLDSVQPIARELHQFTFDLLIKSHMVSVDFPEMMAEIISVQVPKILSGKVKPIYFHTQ
How it was run: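 HEK293 AR-UAS-bla cells, 10% dialyzed FBS medium; cpd titration + R1881 10 nM final, 16 h 37 C; CCF4 2 h RT; FRET ratio; IC50/efficacy via Hill fit.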

[14] = target: Glucocorticoid receptor (Homo sapiens) (UniProt P04150); assay: qHTS assay for small molecule agonists of glucocorticoid receptor signaling (AID 588532; active = well fitted curve in the direction sought with a large enough effect in the signal ratio, with a control signal flat; the % refers to the signal ratio;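 also: 100% = dexamethasone at 0.1 µM and 0% = DMSO only wells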); details: HeLa MMTV-bla, beta-lactamase ratio, agonist, 18 h; stronger effect = higher value; percent of dexamethasone control, DMSO zero
Sequence of Glucocorticoid receptor (Homo sapiens) (P04150 whole entry, looked up): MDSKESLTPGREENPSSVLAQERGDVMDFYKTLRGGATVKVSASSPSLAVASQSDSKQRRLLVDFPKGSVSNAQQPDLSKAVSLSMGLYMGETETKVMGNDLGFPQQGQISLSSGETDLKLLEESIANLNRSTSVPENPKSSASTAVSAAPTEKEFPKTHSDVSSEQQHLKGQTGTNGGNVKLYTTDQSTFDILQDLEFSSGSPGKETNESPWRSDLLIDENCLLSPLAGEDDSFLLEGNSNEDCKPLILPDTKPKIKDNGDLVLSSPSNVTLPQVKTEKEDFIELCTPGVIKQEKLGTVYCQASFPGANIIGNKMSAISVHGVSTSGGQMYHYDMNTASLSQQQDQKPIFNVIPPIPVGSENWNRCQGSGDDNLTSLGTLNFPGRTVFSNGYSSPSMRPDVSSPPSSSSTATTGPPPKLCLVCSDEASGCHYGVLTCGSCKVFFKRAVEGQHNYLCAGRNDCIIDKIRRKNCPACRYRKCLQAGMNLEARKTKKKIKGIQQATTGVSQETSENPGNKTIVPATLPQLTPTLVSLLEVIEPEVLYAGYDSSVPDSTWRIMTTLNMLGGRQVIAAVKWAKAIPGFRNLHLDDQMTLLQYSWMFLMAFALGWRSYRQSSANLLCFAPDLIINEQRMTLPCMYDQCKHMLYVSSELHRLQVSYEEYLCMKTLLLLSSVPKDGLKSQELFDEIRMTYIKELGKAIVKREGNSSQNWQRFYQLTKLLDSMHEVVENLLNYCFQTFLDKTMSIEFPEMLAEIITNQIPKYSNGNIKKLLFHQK
How it was run: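 MMTV-bla HeLa beta-lactamase reporter cells in 1% charcoal/dextran FBS medium, compounds up to 92 uM for 18 h at 37 C, CCF4 readout; normalized to 0.1 uM dexamethasone (100%), EC50 and efficacy from Hill fits.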

[15] = target: Glucocorticoid receptor (Homo sapiens) (UniProt P04150); assay: qHTS assay for small molecule antagonists of glucocorticoid receptor signaling (AID 588533; active = well fitted inhibition curve with a large enough effect in the signal ratio, with a control signal flat, not every such curve was filed as active; the % refers to the signal ratio;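 also: cells stimulated with 2 nM dexamethasone as agonist; % is scaled to controls: 0 for no effect and ±100 for the full control effect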)
How it was run: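 Antagonist-mode qHTS: compound titrations added to GRE-bla HeLa cells, then dexamethasone 2 nM final; 18 h, 37 C. CCF4 FRET fluorescence normalized to dexamethasone and DMSO; IC50 from Hill fit.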

[16] = qHTS assay for small molecule antagonists of retinoid X receptor alpha signaling (AID 588546; active = well fitted inhibition curve with a large enough effect in the signal ratio, with a control signal flat, not every such curve was filed as active; the % refers to the signal ratio;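 also: cells stimulated with 9-cis-retinoic acid as agonist; % is scaled to controls: 0 for no effect and ±100 for the full control effect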); details: HEK293T RXRa-UAS-bla, beta-lactamase ratio, antagonist mode; measured here: W530 green channel, cytotoxicity proxy
How it was run: (§1)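 Beta-lactamase reporter inhibition, read as CCF4 fluorescence ratio (ex 405, em 460/530 nm) after 2 h at RT. HEK293T UAS-bla cells, 2500/well, were stimulated with 9-cis-RA at 500 or 100 nM final alongside test compound for 18 h at 37 C.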

[17] = target: Retinoic acid receptor RXR-alpha (Homo sapiens) (UniProt P19793); assay: as above; details: HEK293T RXRa-UAS-bla, beta-lactamase ratio, antagonist mode
Sequence of Retinoic acid receptor RXR-alpha (Homo sapiens) (P19793 whole entry, looked up): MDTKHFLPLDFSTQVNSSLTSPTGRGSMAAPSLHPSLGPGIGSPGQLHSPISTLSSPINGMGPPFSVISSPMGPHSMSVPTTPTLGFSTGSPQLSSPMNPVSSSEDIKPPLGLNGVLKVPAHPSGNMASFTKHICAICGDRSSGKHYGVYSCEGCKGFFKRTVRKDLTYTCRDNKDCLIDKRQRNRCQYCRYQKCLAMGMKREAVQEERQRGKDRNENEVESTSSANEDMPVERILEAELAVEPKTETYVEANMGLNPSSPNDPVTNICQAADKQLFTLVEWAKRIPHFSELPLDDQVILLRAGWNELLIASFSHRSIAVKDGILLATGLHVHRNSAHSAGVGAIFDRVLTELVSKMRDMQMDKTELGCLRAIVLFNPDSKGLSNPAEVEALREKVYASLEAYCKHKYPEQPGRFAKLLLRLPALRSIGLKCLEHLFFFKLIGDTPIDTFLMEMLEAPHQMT
How it was run: as §1

[18] = qHTS assay for small molecule disruptors of the mitochondrial membrane potential - 1 hr assay (AID 651754); also: % is scaled to controls: 0 for no effect and ±100 for the full control effect; nearly all actives have a fitted effect of over 35% in size
How it was run: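 In this qHTS format, a 1 hr compound treatment of HepG2 cells precedes Mito-MPS staining, and membrane potential is judged from aggregate (red) against monomer (green) fluorescence intensity.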

[19] = qHTS assay for small molecule disruptors of the mitochondrial membrane potential - 5 hr assay (AID 651755); also: % is scaled to controls: 0 for no effect and ±100 for the full control effect; nearly all actives have a fitted effect of over 40% in size
How it was run: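 Read-out: ratiometric Mito-MPS fluorescence, green monomer (ex 490/em 535) vs red mitochondrial aggregate (ex 540/em 590). HepG2 cells treated 5 hr at 37C before 30 min dye loading.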

[20] = target: Nuclear receptor subfamily 1 group I member 2 (Rattus norvegicus) (UniProt Q9R1A7); assay: qHTS assay for small molecule activators of the rat pregnane X receptor (rPXR) signaling pathway (AID 651751; call rule not given here; also: 0% is about no effect); details: rPXR reporter cells, luciferase (One-Glo), 24 h
Sequence of Nuclear receptor subfamily 1 group I member 2 (Rattus norvegicus) (Q9R1A7 whole entry, looked up): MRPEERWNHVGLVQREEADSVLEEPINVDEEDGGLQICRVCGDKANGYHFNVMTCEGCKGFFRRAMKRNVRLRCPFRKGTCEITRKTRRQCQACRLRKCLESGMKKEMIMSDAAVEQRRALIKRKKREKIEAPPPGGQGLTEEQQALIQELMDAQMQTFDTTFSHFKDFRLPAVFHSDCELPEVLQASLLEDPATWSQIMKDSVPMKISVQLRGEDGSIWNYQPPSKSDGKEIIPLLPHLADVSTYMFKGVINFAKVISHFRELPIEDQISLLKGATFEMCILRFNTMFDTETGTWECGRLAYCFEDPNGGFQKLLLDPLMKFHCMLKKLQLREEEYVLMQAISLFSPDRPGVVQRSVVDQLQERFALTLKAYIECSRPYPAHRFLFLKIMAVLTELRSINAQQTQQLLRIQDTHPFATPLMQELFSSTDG

O=C(O)[C@H]1CCCN(CCC=C(c2ccccc2)c2ccccc2)C1
inactive: outcome [1]

CN(C)CCOC(c1ccccc1)c1ccccc1 (tested in a mixture with another compound)
active: Potency [11] 25.1 µM
inactive: Potency [2] > 92 µM | Potency [3] > 92 µM | Potency [4] > 92 µM | Potency [5] > 92 µM | Potency [6] > 92 µM | outcome [7] | outcome [8] | outcome [9] | outcome [10] | outcome [12] | outcome [13] | activation [14] 1.99% | outcome [15] | max response [17] -6.76% | outcome [18] | outcome [19] | max response [20] -6.62%
3.3%: max response [16]
